Source: PubChem
SARS 3CLpro inh: SARS-CoV 3CLpro protease inhibition; hit rate 0.14% among 290,000; inhibition, % at 6 µM; recombinant SARS-CoV 3CLpro, quenched FRET peptide cleavage; P0C6X7; AID 1706; in the data active = inhibition above about 12%
Anthrax LF inh2: blocks Bacillus anthracis lethal factor protease; AID 588501; inhibition, % at 10 µM; hit rate 0.12% among 360,000; multiplex microsphere protease cleavage assay, LF; P15917
Autofluor counter: compound fluorescence in toxin protease inhibitor counterscreen. compound autofluorescence counterscreen, microsphere flow cytometry; stronger effect = higher value. fluorescence intensity (test concentration not listed). hit rate 3.1% among 360,000. AID 624483; in the data active = fluorescence intensity above about 16000; inconclusive = no clear call, values can overlap the other calls
BoNT A protease: inhibitors of Botulinum neurotoxin A light chain protease. inhibition, % at 10 µM. multiplex microsphere protease substrate cleavage, flow cytometry. hit rate 0.17% among 360,000
BoNT-F LC inh: BoNT F light chain protease inhibition. Multiplex microsphere protease cleavage assay, flow cytometry. inhibition, % at 10 µM. hit rate 0.22% among 360,000; in the data active = inhibition above about 35%, passing the limit was not always enough; inconclusive = no clear call, values can overlap the other calls
CCHF vOTU inh: blocks the CCHF virus ovarian tumor domain protease | CCHFV vOTU protease, Pep-AMC fluorescence | inhibition, % at 11.5 µM | hit rate 0.55% among 370,000 | AID 651958; in the data active = inhibition above about 30%
Of the large screens only hits and unclear results are named; the others gave an inactive call. Shown are actives, neighbours in structure and some others; about 3.9% of the full set was active somewhere. Cut-off read from the data, not from the text of the source, unless noted: active = inhibition above about 30%; inconclusive = no clear call, values can overlap the other calls; inactive = below that.

CCn1c(Cc2ccccc2)nnc1SCC(=O)Nc1ccc2c(c1)OCCO2	Autofluor counter 17692, BoNT A protease inconclusive
CCOC(=O)c1ccc(NC(=O)C2CCCO2)cc1 (centres undefined)	none
CCOc1ccc(C(=S)N2CCCC2)cc1OC	none
COc1ccc(C2C(C(=O)c3sc(C)nc3C)=C(O)C(=O)N2CCCn2ccnc2)cc1 (centres undefined)	none (no result: SARS 3CLpro inh)
COCCn1nnnc1CN(Cc1ccco1)Cc1cc2cc3c(cc2[nH]c1=O)OCO3	Autofluor counter 23147
COc1ccccc1NC(=O)Cc1noc(CSc2nnc(C)s2)n1	Autofluor counter 22803
COc1cccc(N2CCN(CC(=O)NCc3cccc(OC)c3OC)CC2)c1	none (no result: SARS 3CLpro inh, Anthrax LF inh2, Autofluor counter, BoNT A protease, BoNT-F LC inh)
CCN(CC)c1ccc(/C=c2\sc3nnc(-c4ccccc4Cl)n3c2=O)cc1	Anthrax LF inh2 80, BoNT A protease 176, BoNT-F LC inh 125
O=C(O)Cn1cc(C(=O)c2ccccc2)c2ccccc21	Autofluor counter 18398
COc1ccc(Cl)cc1NC(=S)NCc1ccco1	Autofluor counter 23985
Cc1nc(NC(=O)c2cc(-n3cnnc3)ccc2Cl)ccc1Br	Autofluor counter 21255
Nc1c(N2CCOCC2)cc(Cl)c2nonc12	Autofluor counter 23187, BoNT A protease inconclusive
CCCCN1CC(=O)N2[C@H](C[C@@]3(C)c4ccccc4N(S(=O)(=O)c4ccccc4)[C@@H]23)C1=O	none (no result: SARS 3CLpro inh, Anthrax LF inh2, Autofluor counter, BoNT A protease, BoNT-F LC inh)
Cc1cc(C(=O)NCCC2=CCCCC2)no1	Autofluor counter 25954
COc1ccc(-c2csc(N(CCCN(C)C)C(=O)c3cccs3)n2)cc1	Autofluor counter 21006, BoNT A protease inconclusive
CC1(C)CC(=O)C2=C(C1)N(Cc1ccccc1)C(=O)C2(NC(=O)C(C)(C)C)C(F)(F)F (centres undefined)	Autofluor counter 24235
CSC1=Nc2ccccc2N=C(N2CCCC2)C1	none (no result: SARS 3CLpro inh, Anthrax LF inh2, Autofluor counter, BoNT A protease, BoNT-F LC inh)
COc1ccc2c(c1)Cc1sc(NC(=O)c3cccnc3)nc1-2	none
COC(=O)NNC(=O)c1ccccc1C	Autofluor counter 22876, BoNT A protease inconclusive
CCOC(=O)N1CCN(C(=O)COc2ccc(S(=O)(=O)Nc3ccc(OCC)cc3)cc2)CC1	Autofluor counter 17078, BoNT A protease inconclusive
COc1ccc(C(C(=O)NC(C)(C)C)N(C(=O)CCC(=O)Nc2cc(C)on2)c2cccc(F)c2)cc1 (centres undefined)	none
COc1ccccc1OC(C)C(=O)O (centres undefined)	Autofluor counter 20529
COc1cccc(N(C)C(=O)[C@@H](C2CC2)[C@@H](O)c2ccc3ccccc3c2)c1	none (no result: SARS 3CLpro inh, Anthrax LF inh2, Autofluor counter, BoNT A protease, BoNT-F LC inh)
C/C(=N\Nc1cc(Cl)nc(C)n1)c1ccc(Cl)c(Cl)c1	none
CC(C)C(=O)Nc1cccc(NC(=S)NC(=O)c2ccc([N+](=O)[O-])cc2)c1	Autofluor counter 22965, BoNT A protease inconclusive
Cc1cc2c(c(=O)n1CCN(C)C)C(c1ccc(Cl)cc1)C(C#N)=C(N)O2 (centres undefined)	Autofluor counter 24829, BoNT A protease inconclusive
CC(C)(C)n1nnnc1CN(Cc1ccco1)Cc1cc2cc3c(cc2[nH]c1=O)OCO3	none
Cc1cccc(NC(=O)C2CCCN(C(=O)NC3CCCCC3)C2)c1C (centres undefined)	Autofluor counter 22986
Cn1nnnc1SCc1cccc(CSc2nnnn2C)n1	none
CN(C)[C@@H]1CCN(c2cccc3c2S(=O)(=O)N2CC[C@@H](C2)O3)C1	none (no result: SARS 3CLpro inh, Anthrax LF inh2, Autofluor counter, BoNT A protease, BoNT-F LC inh)
O=C1CSC(=S)N1/N=C/c1c(F)cccc1F	none
CCOC(=O)c1cnc(-n2nc(C)cc2C)nc1NC	Anthrax LF inh2 inconclusive, Autofluor counter inconclusive, BoNT A protease inconclusive, BoNT-F LC inh inconclusive
O=C(Oc1coc(CSc2nnc(NC(=O)C3CC3)s2)cc1=O)c1c(F)cccc1F	BoNT A protease 48.5
CCn1c2ccccc2c2cc(NC(=O)c3cc4c(C)nn(-c5ccccc5)c4s3)ccc21	none (no result: SARS 3CLpro inh, Anthrax LF inh2, Autofluor counter, BoNT A protease, BoNT-F LC inh)
O=C1CSC(c2cn(-c3ccccc3)nc2-c2cc3ccccc3oc2=O)N1Cc1ccco1 (centres undefined)	Autofluor counter 23471, BoNT A protease inconclusive
COc1ccc(N2C(=O)CC(N3CCN(c4ccccc4)CC3)C2=O)cc1 (centres undefined)	BoNT-F LC inh inconclusive
CCC(C)NS(=O)(=O)c1ccc2[nH]c(=O)oc2c1 (centres undefined)	none (no result: SARS 3CLpro inh, Anthrax LF inh2, Autofluor counter, BoNT A protease, BoNT-F LC inh)
CCN(CC)C(=O)CSc1nnc(-c2ccc(C(C)(C)C)cc2)n1-c1ccc(Cl)cc1	none (no result: SARS 3CLpro inh, Anthrax LF inh2, Autofluor counter, BoNT A protease, BoNT-F LC inh)
Cc1cc(C(=O)N2CCCC2C(=O)O)c(C)o1 (centres undefined)	Autofluor counter 22740
COc1ccc(Oc2nc3ccccc3nc2C(F)(F)F)cc1	Autofluor counter 23577
